This is an account of results in PubChem BioAssay.

Inconclusive results are not listed. Calls of active or inactive are those of the source.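 How the source made its calls, unless noted: active means viability loss from added drug above about 55%, and viability with drug at most 40%, in both replicates (limit read from the data, passing the limit was not always enough); inconclusive means both conditions met in only one replicate; inactive means neither replicate meets both conditions.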

The nature of test [1]: HUVEC growth inhibition – cell-based, human, primary screen (AID 575;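 active means viability at or below 30% in both replicate assays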;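 further: 100% = median of untreated cell wells with 0.1% DMSO on each plate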). As to conditions: HUVEC proliferation, CellTiter-Glo luminescence, 72 h; at 10 µM; stronger effect = lower value.
The nature of test [2]: yeast transport mutant growth inhibition pilot in 384-well plates, post-Golgi transport modulator project (AID 636; in the data active means inhibition above about 31%). As to conditions: absorbance 615 nm, about 18 h, stronger effect = higher value.
A short description of test [3]: growth suppression of yeast trafficking mutant, preliminary HTS, modulators of trafficking downstream of Golgi apparatus project, 1536-format plate, OD 615 nm (AID 637; in the data active means inhibition above about 30%). As to conditions: yeast transport mutant growth, absorbance 615 nm, 18 h; stronger effect = higher value.
The nature of test [4]: MRP1 drug-resistance reversers in H69AR cells – cell-based, doxorubicin co-treatment, pilot screen (AID 601). Conditions: CellTiter-Glo, 72 h, at 10 µM; for differential viability (reversal): stronger effect = higher value.
Test [5] is described as follows: H69AR cell proliferation blockers – human, duplicate replicates, primary screen (AID 580;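 active means viability at or under a set limit in both replicates, limit being median viability minus 3 SD, cut at about 48% in these data, passing the limit was not always enough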;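 further: 100% = mean luminescence of untreated wells and 0% = no signal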). As to conditions: H69AR lung tumor cells viability, ATP luminescence, 72 h; at 10 µM; stronger effect = lower value.
Test [6] can be described thus: S. cerevisiae growth inhibition in permissive medium (OD615), pilot counter-assay for S. cerevisiae lifespan shortening project, permissive growth control (AID 705;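 active means growth inhibition above 25% in both replicates, a cutoff set 3 SD above the mean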). Conditions: OD615, 24 h, at 10 µM, stronger effect = higher value.
A short description of test [7]: S. cerevisiae growth inhibition in restrictive medium, OD615, pilot screen, restrictive growth control, yeast lifespan reduction project (AID 706;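 active means growth inhibition above a set limit, 3 SD over mean compound inhibition, in both replicates, cut at about 43% in these data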;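 further: modified DeaD lifespan yeast strain shifted to restrictive glucose medium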). Conditions: OD615, 48 h, at 10 µM, stronger effect = higher value.
A short description of test [8]: doxorubicin toxicity protection in MRP-1 cells – H69AR cells, CellTiter-Glo, duplicate, MRP-1 activator project, pilot screen (AID 807;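 active means viability increase at or above a cutoff of the median across tested compounds plus 3 SD, cut at about 8.5% in these data, passing the limit was not always enough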;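 further: compound pretreatment 18-22 h then 72 h combined with doxorubicin; 0% = doxorubicin alone and 100% = vehicle without doxorubicin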). As to conditions: H69AR viability with doxorubicin, CellTiter-Glo luminescence; at 10 µM; stronger effect = higher value.
Test [9] is described as follows: viability of HCT116 without oncogenic beta-catenin – human colon tumor cells, pilot screen (AID 823;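 active means cell viability at or below a set limit in both duplicate runs, the limit being the all-compound median minus 4 SD, cut at about 23% in these data, passing the limit was not always enough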;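 further: 0% = wells killed by 20 µM Hyamine and 100% = untreated DMSO cell wells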). Conditions: HCT116 beta-catenin knockout viability, CellTiter-Glo, 60 h; at 10 µM; stronger effect = lower value.
Test [10] is described as follows: viability of PTEN-null HCT116 cells – cell-based, HCT116 clonal line, CellTiter-Glo, pilot screen (AID 824;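 active means viability at or below 27.92% in each of two runs, the all-compound median minus 4 SD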;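 further: 0% = 20 µM Hyamine control and 100% = vehicle cell control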). Conditions: HCT116 PTEN-deleted viability, 60 h, at 10 µM, stronger effect = lower value.
Test [11] is described as follows: RAM pathway blockade in budding yeast – dse1pr::URA3 reporter, 5-FOA selection, pilot screen (AID 869;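 active means inhibition over a set limit, the all-compound mean plus 3 SD, in both replicate runs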;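 further: 0% = DMSO wells with no growth and 100% = 10 µM 1-NA-PP1 with full growth; RAM network block rescues cells from 5-FOA so hits raise OD615 growth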). As to conditions: S. cerevisiae dse1pr::URA3 5-FOA growth, OD615, 2 d; at 10 µM; stronger effect = higher value; strain carries analog-sensitive mutant Cbk1 kinase.
Where [12] appears, read: H69AR cells + 2 uM doxorubicin, measured here: viability with 2 uM doxorubicin, stronger effect = lower value.
Setting [13] is: H69AR cells, compound alone cytotoxicity.

Consider `COc1cccc2c1C(=O)c1c(O)c3c(c(O)c1C2=O)C[C@@](O)(C(C)=O)C[C@@H]3O[C@H]1C[C@H](N)[C@H](O)[C@H](C)O1`, for which, in [1], the viability is 5.46% (active). In addition, the inhibition in test [2] is -2.73% (inactive); in [3], -0.17% (inactive).
On to `CCCCCCCCNC(C)C(O)c1ccc(SC(C)C)cc1` (configuration not stated), for which the viability in test [1] is 2.21% (active); in test [4] (setting [12]), 1.44%; in test [4] (setting [13]), 1.16%. Besides, in [4] (H69AR cells + 2 uM doxorubicin), the differential viability (reversal) was -0.28% (inactive).
`COc1cc(-n2nc(C)c3c2OC(N)=C(C#N)C3c2ccccc2)c(Cl)c(Br)c1O` (configuration not stated): the viability in test [1] was 50% (inactive); in test [4] (setting [12]), 68%; in [4] (setting [13]), 69.5%. In test [4] (H69AR cells + 2 uM doxorubicin), the differential viability (reversal) was 1.54% (inactive). The inhibition in [2] is -6.4% (inactive); in [3] it was -4.6% (inactive).
For the molecule `COc1ccc(Cn2c(C)nc3c(c2=O)c2nc4ccccc4nc2n3Cc2ccco2)cc1`, the viability is 62% (inactive) in [1], 30.8% in test [4] (setting [12]) and 34.6% in test [4] (setting [13]). In test [4] (H69AR cells + 2 uM doxorubicin), the differential viability (reversal) was 3.86% (inactive). Further, the inhibition was -1.71% (inactive) in test [2] and 5.56% (inactive) in test [3].
For the molecule `NC(=O)SCC(=O)Nc1cccc(Cl)c1`, the viability in test [1] is 58.4% (inactive); in [4] (setting [12]), 56.8%; in test [4] (setting [13]), 66.4%. Besides, the differential viability (reversal) in test [4] (H69AR cells + 2 uM doxorubicin) was 9.55% (inactive). Also, the inhibition in test [2] is -5.19% (inactive); in test [3], 2.06% (inactive).
For `CC(C)(C)n1nnnc1CN(Cc1ccco1)Cc1cc2cc3c(cc2[nH]c1=O)OCO3`, the viability in test [1] is 78% (inactive); in test [4] (setting [12]), 68%; in [4] (setting [13]) it was 59.3%. For the same molecule, in [4] (H69AR cells + 2 uM doxorubicin), the differential viability (reversal) is -8.75% (inactive). For the same molecule, the inhibition is -8% (inactive) in test [2] and 0.16% (inactive) in test [3].
`CCNc1nc(NC(C)C)nc(N(C#N)CCOc2ccc(Cl)cc2Cl)n1`: the viability in test [1] was 48.8% (inactive); in test [4] (setting [12]), 33.2%; in test [4] (setting [13]), 53.6%. In [4] (H69AR cells + 2 uM doxorubicin), the differential viability (reversal) was 20.4% (inactive). For the same molecule, the inhibition in test [2] was 16.2% (inactive); in test [3], -3.81% (inactive).
As for `COc1ccc(CCN2CCC(Nc3nc4ccccc4n3Cc3ccc(F)cc3)CC2)cc1`, the viability is 1.47% (active) in test [1], 0.36% in [4] (setting [12]) and 0.52% in test [4] (setting [13]). The differential viability (reversal) in test [4] (H69AR cells + 2 uM doxorubicin) was 0.16% (inactive).
On to `CC[C@H]1CN2CCc3cc(OC)c(OC)cc3[C@@H]2C[C@@H]1C[C@H]1NCCc2cc(OC)c(OC)cc21`, for which the values for the viability in [1], in test [4] (setting [12]) and in test [4] (setting [13]) were 11% (active), 13.3% and 23.5%, respectively. The differential viability (reversal) in test [4] (H69AR cells + 2 uM doxorubicin) is 10.2% (inactive). The inhibition in [2] was -1.69% (inactive); in [3] it was 2.17% (inactive).
Regarding `c1ccc(-n2ncc3c(NCc4cccs4)ncnc32)cc1`, the viability in [1] was 79% (inactive); in test [4] (setting [12]), 52.3%; in test [4] (setting [13]) it was 41.8%. The differential viability (reversal) in test [4] (H69AR cells + 2 uM doxorubicin) is -10.5% (inactive). The figures for the inhibition in test [2] and in [3] were -7.73% (inactive) and 2.22% (inactive), respectively.
For `COC(=O)C(F)(F)Sc1c(C)[nH]c2ccccc12`, the viability in test [5] is 92.2% (inactive); in test [4] (setting [12]) it was 90.6%; in test [4] (setting [13]), 92.2%. In [4] (H69AR cells + 2 uM doxorubicin), the differential viability (reversal) was 1.54% (inactive). The figures for the inhibition in test [2] and in [3] were -2.37% (inactive) and -1.43% (inactive), respectively.
On to `CSc1ccc2c(c1)N(CCC1CCCCN1C)c1ccccc1S2` (configuration not stated), for which the viability in test [1] is 2.44% (active); in test [4] (setting [12]), 1.26%; in test [4] (setting [13]), 1.93%. Also, in test [4] (H69AR cells + 2 uM doxorubicin), the differential viability (reversal) was 0.67% (inactive).
On to `CCOC(=O)c1cc2sccc2n1CC(=O)Nc1ccc2c(c1)OCCO2`, for which the viability in [1] was 87.4% (inactive); in test [4] (setting [12]) it was 65.2%; in [4] (setting [13]), 72.6%. Further, in test [4] (H69AR cells + 2 uM doxorubicin), the differential viability (reversal) is 7.47% (inactive). Also, the inhibition was -6.1% (inactive) in [2] and 0.95% (inactive) in test [3].
Turning to `Nc1nc(Cl)nc2c1ncn2[C@@H]1O[C@H](CO)[C@@H](O)[C@H]1O`, the values for the viability in test [1], in test [4] (setting [12]) and in test [4] (setting [13]) were 3.95% (active), 74.6% and 50.3%, respectively. Also, the differential viability (reversal) in test [4] (H69AR cells + 2 uM doxorubicin) is -24.3% (inactive). The inhibition in test [2] is -1.43% (inactive); in test [3] it was 1% (inactive).
Regarding `O=c1[nH]c2ccccc2n1CCCN1CCN(C(c2ccccc2)c2ccccc2)CC1`, the figures for the viability in test [1], in test [4] (setting [12]) and in test [4] (setting [13]) were 75.3% (inactive), 41.1% and 11.2%, respectively. In addition, the differential viability (reversal) in [4] (H69AR cells + 2 uM doxorubicin) is -29.9% (inactive).
`O=S(=O)(Cc1ccc(Cl)cc1)Nc1ccc2c(c1)OCO2`: the viability in test [5] is 104% (inactive); in test [4] (setting [12]), 86.8%; in test [4] (setting [13]), 104%. The differential viability (reversal) in test [4] (H69AR cells + 2 uM doxorubicin) is 17.3% (inactive). Further, the inhibition was -0.53% (inactive) in [2] and 4.29% (inactive) in [3].
As to `CN(C)c1ccc(/C=C/C(O)=C2/C(=O)N(C)C3(C)CC2c2ccccc2O3)cc1` (configuration not stated), the viability was 55.4% (inactive) in [1], 44.6% in test [4] (setting [12]) and 37.5% in test [4] (setting [13]). The differential viability (reversal) in test [4] (H69AR cells + 2 uM doxorubicin) was -7.07% (inactive). For the same molecule, the inhibition was -2.47% (inactive) in test [2] and -12.7% (inactive) in [3].
Turning to `O=c1c2ccccc2nc(-c2cccc(Cl)c2)n1O`, the viability in test [1] is 84.6% (inactive); in [4] (setting [12]) it was 60.1%; in test [4] (setting [13]), 45.9%. For the same molecule, in [4] (H69AR cells + 2 uM doxorubicin), the differential viability (reversal) is -14.1% (inactive). For the same molecule, the inhibition in test [2] was -3.68% (inactive); in [3], 0.32% (inactive).
As to `Cc1cc2oc(=O)cc(CN3CCCCC3)c2cc1C(C)C`, the viability in [1] was 52.5% (inactive); in [4] (setting [12]), 51.2%; in [4] (setting [13]), 52.1%. For the same molecule, the differential viability (reversal) in test [4] (H69AR cells + 2 uM doxorubicin) is 0.87% (inactive). Besides, the inhibition in test [2] is -1.82% (inactive); in test [3], -2.06% (inactive).
With `CC(C)(C)C1CCc2onc(C(=O)Nc3cnn(Cc4ccc(F)cc4)c3)c2C1` (configuration not stated), the results for the viability in test [5], in [4] (setting [12]) and in test [4] (setting [13]) were 32.9% (active), 50.6% and 32.9%, respectively. Further, the differential viability (reversal) in test [4] (H69AR cells + 2 uM doxorubicin) was -17.6% (inactive). For the same molecule, the inhibition in test [2] was 0% (inactive); in test [3], 3.02% (inactive).
For the molecule `COCCCNC(=O)c1c(N)n(-c2cccc(S(N)(=O)=O)c2)c2nc3ccccc3nc12`, the viability was 67.2% (inactive) in test [5], 75.4% in test [4] (setting [12]) and 67.2% in test [4] (setting [13]). Also, the differential viability (reversal) in test [4] (H69AR cells + 2 uM doxorubicin) was -8.22% (inactive). Further, the results for the inhibition in test [2] and in test [3] were -4.13% (inactive) and -0.79% (inactive), respectively.
As to `C=CCSc1nnc2c(n1)OC=Nc1ccccc1-2`, the figures for the growth inhibition in test [6] and in [7] were -4.68% (inactive) and 29.7% (inactive), respectively. The viability increase in test [8] is 2.06% (inactive). For the same molecule, the values for the viability in [9] and in test [10] were 97.9% (inactive) and 101% (inactive), respectively. Moreover, the inhibition in [11] was 3.17% (inactive).
Consider `CCCCn1c(Oc2ccc(C(=O)OC)cc2)nc2c1c(=O)n(C)c(=O)n2C`, for which the growth inhibition in [6] is -10.3% (inactive); in [7], -3.88% (inactive). Also, in [8], the viability increase was -2.52% (inactive). Also, the viability in test [9] and in test [10] was 84.1% (inactive) in each case. Also, in test [11], the inhibition is 0.085% (inactive).
